# Assay results taken from PubChem BioAssay (NCI).
# Values joined by “and” are separate entries in the source; they are usually repeats but may differ in a detail not shown here. Identical values can stand only once. About 83,000 compounds went through this panel and 20% of them were active in at least one assay; those are over-represented in the sample as a whole.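 Method: cells in 96-well plates; compound added at one concentration; 48 h incubation; percent growth measured; values under 10 scored active.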 Active and inactive are the calls of the source.
# System: MDA-MB-468 breast
# Assay: NCI-60 one-dose screen, 48 h (100 = growth as untreated, 0 = no growth, -100 = all killed)
# Conditions: 10 µM unless noted
row,SMILES,growth
1,CCCCCCCC[Si](OCC)(OCC)OCC,97.5% (inactive)
2,Cn1cc(-c2ccc3cc(-c4ccc(CC(=O)Nc5cc(C(C)(C)C)nn5C)cc4)cnc3c2)cn1,-6.24% (active)
3,COc1ccc(C(=O)n2cc(C=O)c3ccccc32)cc1,105% (inactive)
4,CCN(CC)CCN1C(=O)c2c(c3c4cc(Br)ccc4[nH]c3c3ccc4ccccc4c23)C1=O,-80.7% (active)
5,O=C(c1cccs1)c1ccccc1Cc1ccccc1,100% (inactive)
6,C=C1CC[C@@H]2[C@](C)(COC(C)=O)[C@H](OC(C)=O)CC[C@@]2(C)[C@@H]1CC(Nc1ccc(S(=O)(=O)NC(C)=O)cc1)C1=CCOC1=O (stereo not given in full),-53.9% (active)
7,CC(C)C(=O)Nc1n[nH]c2cc(-c3cccc(NS(=O)(=O)C4CC4)c3)ccc12,21.6% (inactive)
8,O=C(O)c1cc2ccccc2cc1Nc1ccccc1,102% (inactive)
9,COC(=O)c1c2c(c(C)[n+]([O-])c1C)C(=O)C(NCc1ccc(Cl)cc1)=CC2=O,39.8% (inactive)
10,C=CCSc1ccc2c(c1)C(N1CCNCC1)=Nc1ccccc1O2,27.8% [8.25 µM] (inactive)
11,N#CC1c2ccccc2-c2ccccc2N1C(=O)c1ccccc1 (stereo not given),32.9% (inactive)
12,C=C(c1ccc(OC)c(/C=C/C(=O)c2ccc3c(c2)OCO3)c1)c1cc(OC)c(OC)c(OC)c1,37.4% (inactive)
13,Clc1ccc(/C=C/c2ccccn2)cc1,38.3% (inactive)
14,O=C(Nc1ccc(OCc2nnc(-c3ccc(Cl)cc3)o2)c(F)c1)Nc1ccc(Cl)c(C(F)(F)F)c1,-24.8% (active)
15,COc1cc(C2CC(c3ccc(Cl)cc3)=NN2C=O)ccc1Oc1ccnc2cc(Cl)ccc12 (stereo not given),39.7% (inactive)
16,COc1cnc2c(c1)C(=O)c1c-2n(CCCNCCO)c(=O)c2ccncc12,-23.9% (active)
17,Clc1nccc2c(-c3csc(-c4c[nH]c5ccc(Br)cc45)n3)c[nH]c12,26.9% (inactive)
18,COc1ccccc1NC(=O)n1c(=O)cc(C)c2ccc(O)cc21,96.3% (inactive)
19,CCOc1ccc2c(S(=O)(=O)O)cccc2c1[N+](=O)[O-],104% (inactive) and 106% (inactive)
20,Cn1cc(-c2cc(N)n3nc(-c4cn(C)c5ccc(Cl)cc45)cc3n2)c2cc(Cl)ccc21,96.3% (inactive)

row,SMILES,growth
1,CCCCCCCC(=O)SCC/C=C/[C@@H]1CC(=O)NCc2cccc(n2)C2=N[C@@](C)(CS2)C(=O)N[C@@H](C(C)C)C(=O)N1,-10.5% (active)
2,CC(=O)[C@H]1CC[C@]2(C)[C@@H]1CC[C@@H]1[C@@]3(C)C/C(=C/c4cccnc4)C(=O)C(C)(C)[C@@H]3CC[C@]12C,60.3% (inactive)
3,N#CC1=C(N)Oc2cc(N)ccc2C1c1ccc(F)cc1 (stereo not given),45.1% (inactive)
4,CCOC(=O)CSc1c([N+](=O)[O-])ncn1C,91.1% (inactive)
5,CN1CCN(c2ccc(NC(=O)c3cncnc3Nc3ccc4c(ccn4Cc4cccc(F)c4)c3)cc2)CC1,44.9% (inactive)
6,O=C(Oc1ccccc1Cl)c1ccc(Cl)cc1Cl,103% (inactive)
7,COc1ccc2cc(C(C)C(=O)Nc3ccc(S(=O)(=O)Nc4cc(C)on4)cc3)ccc2c1 (stereo not given),114% (inactive)
8,c1ccc(-c2cc3n4c(-c5ccccc5)nn(-c5ccccc5)c4cnc-3n2)cc1,70.2% (inactive)
9,O=C(/C=C/c1ccco1)Nc1ncc(Cc2cc(Cl)ccc2Cl)s1,14.6% (inactive)
10,COc1cc(NCC(O)CN(CC(C)C)C2CCCC2)c2ncccc2c1 (stereo not given),-13.4% (active)
11,COc1ccc2c(c1)N(CCO)C1=C(C(=O)OC1)C2c1cc(OC)c(OC)c(OC)c1 (stereo not given),3.62% (active)
12,COc1ccc(Nc2ccc3ccccc3c2)cc1,-2.03% (active)
13,O=S1(=O)N(Cc2ccccc2)[C@@H](Cc2ccccc2)C2O[C@H]2[C@H](Cc2ccccc2)N1Cc1ccccc1 (stereo not given in full),6.52% (active)
14,O=C1CCC(N2Cc3c(C#CCCCNC(=O)c4cc5c(o4)C(=O)c4ccccc4C5=O)cccc3C2=O)C(=O)N1 (stereo not given),-47.1% (active)
15,CCOC(=O)c1ccc(N2C(=O)C(Cl)(c3ccccc3)C2c2ccco2)cc1 (stereo not given),65.9% (inactive)
16,O=C1CC[C@@H]2CCCC[C@@H]2C1,125% (inactive)
17,O=C(CCN1CCCC1)Nc1ccc2c(NCCCCc3ccccc3)c3ccccc3nc2c1,-74.7% (active)
18,CC(=O)C(C(C)=O)c1nc2sc3cc(Cl)ccc3n2c(=N)c1C#N,41.7% (inactive)
19,CCCc1cc2cc(-n3nc(C)c4c3CC(C)(C)CC4=O)cc(NC3CCSCC3)c2c(=O)[nH]1,14.3% (inactive)
20,Cc1ccc([N+](=O)[O-])cc1NC(=O)Nc1cccc(F)c1,26.9% (inactive)
